Assay results taken from PubChem BioAssay AID1645860 (Buhrlage Lab, Dana-Farber Cancer Institute and Novartis …, 2021).
About 2,500 (5.3%) of roughly 47,000 compounds were called active. No stated cut-off is given here; in the data, active means inhibition above about 30%; inactive means the rest. The sample as a whole holds a higher share of actives than the screen did. *1 amine or outer side, *2 acyl side, *3 side chain or, on linkers, in order; H or OH if unused. Where a SMILES comes first, the peptide text is derived from it. [ ]: non-standard residue; d: D form. ξ: configuration not given here. ξβ3hGly(undecyl) = CCCCCCCCCCCC(CC(=O)[*:2])N[*:1]

These compounds were tested against Ubiquitin carboxyl-terminal hydrolase 30 (Homo sapiens) (UniProt Q70CQ3) (assay: inhibitors of human USP30 deubiquitinase (AID 1645860)). Conditions: purified USP30, Ub-rhodamine cleavage fluorescence; at 25 µM; active compounds read high.
Sequence of Ubiquitin carboxyl-terminal hydrolase 30 (Homo sapiens) (Q70CQ3 whole entry, looked up): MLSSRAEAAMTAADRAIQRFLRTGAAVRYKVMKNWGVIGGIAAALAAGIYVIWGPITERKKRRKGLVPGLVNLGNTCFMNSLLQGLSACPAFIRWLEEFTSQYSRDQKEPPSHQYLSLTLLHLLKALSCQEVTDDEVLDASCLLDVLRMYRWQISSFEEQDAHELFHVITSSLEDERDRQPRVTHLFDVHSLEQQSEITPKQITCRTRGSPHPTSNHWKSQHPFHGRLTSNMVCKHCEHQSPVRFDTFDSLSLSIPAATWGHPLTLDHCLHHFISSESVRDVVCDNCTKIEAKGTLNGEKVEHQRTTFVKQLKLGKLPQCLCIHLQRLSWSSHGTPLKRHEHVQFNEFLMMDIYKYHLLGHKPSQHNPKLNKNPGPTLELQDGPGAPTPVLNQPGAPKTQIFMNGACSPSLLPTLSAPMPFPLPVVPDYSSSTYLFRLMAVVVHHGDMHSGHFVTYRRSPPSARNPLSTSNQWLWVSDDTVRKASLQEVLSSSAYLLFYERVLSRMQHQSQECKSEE

SMILES	inhibition
O=C(c1ccccc1)c1ccc(NC2CCCc3ccccc32)c([N+](=O)[O-])c1 (configuration not stated)	-121% (inactive)
Cc1c(-c2nn3c(-c4ccco4)nnc3s2)cccc1[N+](=O)[O-]	-45.6% (inactive)
COc1ccc(CC(=O)Nc2cnc(-c3ccccc3)nc2)cc1	-102% (inactive)
CC1(C)Cc2nc(-c3ccccc3)nc(SCC(=O)Nc3cccc4ccccc34)c2CO1	-6.78% (inactive)
CCN1Cc2c(C(=O)NCCC(C)C)ncn2-c2ccccc2S1(=O)=O	-4.42% (inactive)
COc1ccc(N2C(=O)N(Cc3ccccc3)S(=O)(=O)c3cccnc32)cc1	13.9% (inactive)
O=c1c2[nH]c3ccc(Cl)cc3c2ncn1Cc1cccnc1	-14.2% (inactive)
CCCCCCSc1ncnc2c1sc1nc(-c3ccccc3)c3c(c12)CC(C)(C)OC3	-3.25% (inactive)
CC(CCc1ccccc1)NC(=O)c1cc2cc(Oc3ccccc3)ccc2[nH]1 (configuration not stated)	8.29% (inactive)
Cc1ccc(S(=O)(=O)CC(=O)Nc2sc(C)c(C)c2C(N)=O)cc1	-97.7% (inactive)
Cc1ccc(CNC(=O)c2ccc(-c3cncnc3)nc2)cc1C	-42.8% (inactive)
CCN1CCc2nc(-c3ccccc3)n(CC(=O)Nc3cccc(Cl)c3C)c(=O)c2C1	-97% (inactive)
CCCCOc1ccc(C(=O)Nc2ccc3c(c2)CCC(=O)N3CCC)cc1	46.1% (active)
Cc1ccc(CNC(=O)CCCn2c(=O)c3sccc3n(CC(=O)OCc3ccccc3)c2=O)cc1	70.7% (active)
COc1cccc(-c2cc3c(=O)n(Cc4nc(-c5ccccc5C)no4)ccn3n2)c1	-2.78% (inactive)
CSc1ncnc2c1sc1nc(-c3ccccc3)c3c(c12)CC(C)(C)OC3	9.17% (inactive)
COc1cccc(OCC(=O)N2CC(=O)Nc3ccccc32)c1	-14.6% (inactive)
O=c1c2cnc(N3CCCC3)nc2ccn1-c1ccccc1	31% (active)
COc1ccc(CNC(=O)c2ccccc2N2C(=O)N3CCc4c([nH]c5ccccc45)[C@@]3(C)C2=O)cc1	41.7% (active)
Cc1ccc2c(c1)C(c1ccccc1)N(C(=O)c1ccc(S(=O)(=O)N3CCOCC3)cc1)CC(=O)N2 (configuration not stated)	32.4% (active)
Clc1ccc(C[n+]2cc(-c3ccc(Cl)cc3)n3c2CCC3)cc1	34.1% (active)
COc1cccc(C(=O)Nc2nccn(-c3cccc(F)c3)c2=O)c1	0.051% (inactive)

SMILES	inhibition
Cc1cccc(CC(=O)Nc2c(C)nc3ccccn3c2=O)c1	7.29% (inactive)
CSc1nccc(-c2ccc(F)cc2)c1C#N	30.3% (active)
CN(C(=O)CSCc1nc(-c2ccc(F)cc2)no1)c1ccc(F)cc1	-1.42% (inactive)
CCc1noc(-c2c(C)cc(C)n2CC(=O)NCc2cccc(F)c2)n1	19.8% (inactive)
COc1cc(C(=O)Nc2ccc(-c3nc4cnccc4o3)cc2)cc(OC)c1OC	14.2% (inactive)
Cc1ccc2c(=O)cc(CN(C)Cc3ccc(F)cc3)[nH]c2c1C	-7.81% (inactive)
COC(=O)c1ccc(NC(=O)CSc2nnc(C(C)Oc3ccccc3)n2C)cc1 (configuration not stated)	25.4% (inactive)
Clc1ccc(C2NC3=NCN(Cc4ccco4)CN3c3nc4ccccc4n32)cc1 (configuration not stated)	36.4% (active)
Cn1c(CCN2CCOCC2)nc2cc(NC(=O)c3ccco3)ccc21	-0.464% (inactive)
Cc1ccc(C(C)C(=O)N2CCC(c3nc4ccccc4cc3C(N)=O)CC2)cc1 (configuration not stated)	-3.47% (inactive)
O=C(CCc1nnc2n(CCc3ccccc3)c(=O)c3ccccc3n12)NCCN1CCCC1	13.2% (inactive)
COc1ccc(C2=CC(c3ccc(Cl)cc3)n3ncc(C(=O)Nc4ccccc4)c3N2)cc1 (configuration not stated)	-15.7% (inactive)
CC(=O)N1CSCC1C(=O)N1CCC2(CC1)CNC(=O)c1ccccc1O2 (configuration not stated)	6.33% (inactive)
O=C1CN(C(=O)c2cccc3ccccc23)C(c2ccc(F)cc2)c2cc(Br)ccc2N1 (configuration not stated)	16% (inactive)
CSc1nc2c(c(Nc3ccc(C(C)=O)cc3)n1)CCC2	80.5% (active)
O=c1c2cnc(N3CCCCC3)nc2ccn1Cc1cccnc1	1.8% (inactive)
CCOc1ccc2nc(NC(=O)CN3CCC(C(N)=O)CC3)sc2c1	-1.04% (inactive)
O=C(COC(=O)c1ccc(F)cc1)NC1CCCc2ccccc21 (configuration not stated)	-8.55% (inactive)
COc1ccc(S(=O)(=O)N(C(=O)c2ccccc2)c2ccc3oc4c(c3c2)CCCC4)cc1	-10.1% (inactive)
COc1ccccc1N(CC(=O)NCc1cccnc1)S(=O)(=O)c1ccc(C)cc1	-6.24% (inactive)
CCCCCCCCCCCC1CC(=O)NC(CC(N)=O)C(=O)NC(Cc2ccc(O)cc2)C(=O)NC(CC(N)=O)C(=O)NC(CCC(N)=O)C(=O)N2CCCC2C(=O)NC(CC(N)=O)C(=O)NC(CO)C(=O)N1 (stereo not drawn) (cyclo([ξβ3hGly(undecyl)]NYNQPNS); configuration not given here)	-32.4% (inactive)
CNC(=O)c1cc(-c2ccccc2)c(N2CCOCC2)s1	-0.0877% (inactive)

SMILES	inhibition
Cc1nc(-c2ccc(C)c(S(=O)(=O)NC3CCCC3)c2)cs1	-1.27% (inactive)
COCCn1c(=O)[nH]c2cc(C(=O)NCCNc3ccc([N+](=O)[O-])cc3C#N)ccc2c1=O	-7.15% (inactive)
CCc1nc(-c2ccc(-n3cc(C(=O)NCc4nc5ccc(C)cc5[nH]4)c(C)n3)cc2)no1	8.95% (inactive)
CCOC(=O)C1CCCN(c2cc3n(c(=O)n2)CCc2cc(OC)c(OC)cc2-3)C1 (configuration not stated)	-59.6% (inactive)
CCOc1ccccc1-c1nc(-c2nnn(Cc3ccccc3)c2C)no1	51.6% (active)
Cc1noc(-c2cccn2Cc2ccc(F)cc2)n1	-50.7% (inactive)
CCN1CCN(c2ccc(NC(=O)c3cccc(C)c3)cn2)C1=O	-23.3% (inactive)
CCOc1ncccc1C(=O)OCC(=O)c1ccc2c(c1)-c1ccccc1C2	-153% (inactive)
C/C(=C(\NC(=O)c1ccccc1)C(=O)NCc1ccccc1)c1ccc(C)cc1	-4.27% (inactive)
Cc1ccc(Nc2nc(NCC(=O)Nc3cc(C)ccc3C)nc(Nc3ccc(C)cc3)n2)cc1	-44% (inactive)
COc1ccc(-c2cc(=O)oc3c(C)c(OCc4ccccc4F)ccc23)cc1	44% (active)
COc1ccc2ncc(S(=O)(=O)c3ccccc3)c(N3CCOCC3)c2c1	-25.7% (inactive)
CN(C)c1ccc(CNC(=O)c2cc(CN3CCOCC3)on2)cc1	22% (inactive)
O=C(NCCC(=O)N1CCC2(CC1)NCCc1[nH]cnc12)c1ccc(-c2ccccc2)cc1	0.531% (inactive)
COc1ccc(CCNC(=O)CCCn2c(=O)c3ccccc3n(CC(=O)OCc3ccccc3)c2=O)cc1OC	64.1% (active)
Cn1cc(-c2nc(C(=O)Nc3ccc(F)cc3)cs2)c2cccnc21	62.1% (active)
CC(C)=CCc1cc(O)ccc1O	0.263% (inactive)
CCn1c(SCC(=O)Nc2ccc3c(c2)OCCO3)nnc1C(C)C	9.74% (inactive)
Cc1ccc(CNC(=O)c2nc(-c3cn(-c4ccc(Br)cc4)nc3C)no2)o1	30.2% (active)
CCOCCCNc1ncnc2c1sc1nc(N3CCOCC3)c3c(c12)CC(C)(C)OC3	-0.00409% (inactive)
O=C(Nc1ccc(Cl)cc1F)c1cc(-c2ccccn2)n[nH]1	12.6% (inactive)
Cc1ccccc1OCC(=O)Nc1c(C)nc2scc(C)n2c1=O	2.51% (inactive)

SMILES	inhibition
COc1ccc(NC(=O)CSc2cn(Cc3ccccc3C)c3ccccc23)c(OC)c1	8.78% (inactive)
Cc1cc(-c2nnc(SCC(=O)Nc3ccc(Br)c(C)c3)n2N)n[nH]1	71.5% (active)
CN1CC(=O)N(C2CCCNC2)Cc2c(NC3CCc4ccccc43)ncnc21 (configuration not stated)	69.8% (active)
COc1ccc2c(Sc3ccccc3)c(C(=O)NCc3ccc4c(c3)OCO4)[nH]c2c1	7.37% (inactive)
COc1ccc(N(CC(=O)NCc2ccco2)S(=O)(=O)c2ccccc2[N+](=O)[O-])c(OC)c1	3.13% (inactive)
COc1ccc2[nH]c3c(c2c1)CCN1C(=O)N([C@@H](C)C(=O)NCC(=O)O)C(=O)[C@]31C	-8.05% (inactive)
Cc1ccc(S(=O)(=O)NC2=NC(c3ccccc3)c3cc(Cl)ccc3N2)cc1 (configuration not stated)	43.7% (active)
CC(C)Cc1nc2sc3c(NCc4ccco4)ncnc3c2c2c1CCC2	-21.1% (inactive)
CC1CCCN(c2ccc(-c3nc(-c4cccnc4)no3)cc2[N+](=O)[O-])C1 (configuration not stated)	-2.58% (inactive)
c1ccc(-c2ccc(NCc3ccc4c(c3)OCO4)nn2)cc1	33.6% (active)
Cc1nc(-c2ccc(C(=O)NCc3ccc4c(c3)OCO4)cc2)cs1	46.2% (active)
CC1(C)OC(=O)[C@@]2(C)N[C@]1(C)C[C@@H]2C(=O)Nc1ccc(O)cc1	-11.1% (inactive)
COc1ccc2ncc(S(=O)(=O)c3ccccc3)c(N3CCN(c4cccc(C)c4C)CC3)c2c1	-1.48% (inactive)
Cc1ccc(NC(=O)c2ccc3c(c2)N(S(C)(=O)=O)CC3)cc1C	-53.8% (inactive)
CC(C)CN1[C@H]2CCN(C(=O)c3ccccc3)CC[C@@H]2Oc2ccccc2S1(=O)=O	16.5% (inactive)
CC1(C)Cc2c(c(-c3ccco3)nc3sc4c(SCCCc5ccccc5)ncnc4c23)CO1	11.9% (inactive)
CCc1nnc(NC(=O)C2CCN(C(=O)c3ccc(F)cc3)CC2)s1	-0.015% (inactive)
N#Cc1ccc(-c2cccc(C(F)(F)F)c2)n(Cc2c(F)cccc2Cl)c1=O	17.6% (inactive)
COc1ccccc1NC(=O)N1CCN(Cc2nc3ccccc3o2)CC1	7.46% (inactive)
Cc1ccc(CNC(=O)CCC(=O)N2Cc3cccn3-c3ccccc32)cc1	-82.9% (inactive)
Cc1cc(C(=O)CSc2nnc(-c3ccc(F)cc3)n2C)c(C)n1C	-35% (inactive)
